# Experimental data from PMC7862700, “An all-to-all approach to the identification of sequence-specific readers for epigenetic DNA modifications on cytosine”.
# How the values were obtained:
# Experiment in all cases: DAPPL (digital affinity profiling via proximity ligation, sequencing); 10 mM Tris-HCl pH 7.5, 50 mM NaCl, 1 mM DTT, 4% glycerol, room temperature, 30 min; GST-TFs on glutathione beads, 16-mer random dsDNA library, 0.1% formaldehyde crosslink after washing; high values mean tight binding
# FEV = biological target: T1, FEV (Homo sapiens, UniProt Q99581 1-238); details: protein: recombinant; tags: N-terminal GST; dsDNA, one strand shown
# T1 sequence: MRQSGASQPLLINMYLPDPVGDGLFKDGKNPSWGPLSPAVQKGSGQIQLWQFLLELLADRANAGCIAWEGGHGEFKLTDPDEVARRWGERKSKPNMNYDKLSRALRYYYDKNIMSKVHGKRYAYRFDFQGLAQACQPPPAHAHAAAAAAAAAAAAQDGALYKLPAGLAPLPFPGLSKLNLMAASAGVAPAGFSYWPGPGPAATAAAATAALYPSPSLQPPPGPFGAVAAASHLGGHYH
# How it was run: (§1)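 Binding signal is each hexamer's read frequency for a factor divided by its frequency in the tag-only sample. The factors were GST-fused human transcription factors from yeast, captured on glutathione beads, DNA-barcoded and pooled with that sample. Pools were incubated with 200 nmole of a random double-stranded 16-mer DNA library in Tris/NaCl/DTT/glycerol buffer at room temperature for 30 min, then washed, crosslinked with 0.1% formaldehyde, proximity-ligated with BsaI/T4 ligase (1 h, 37 °C), PCR-amplified and sequenced on an Illumina NextSeq500.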
# ETV5 = ETV5 (Homo sapiens, UniProt P41161 1-510); details: protein: recombinant; tags: N-terminal GST; dsDNA, one strand shown
# How it was run: as §1
# HSF1 = HSF1 (Homo sapiens, UniProt Q00613 1-529); details: protein: recombinant; tags: N-terminal GST; chain copies: 3; dsDNA, one strand shown
# How it was run: as §1
# SPIC = biological target: T2, SPIC (Homo sapiens, UniProt Q8N5J4 1-248); details: protein: recombinant; tags: N-terminal GST; dsDNA, one strand shown
# T2 sequence: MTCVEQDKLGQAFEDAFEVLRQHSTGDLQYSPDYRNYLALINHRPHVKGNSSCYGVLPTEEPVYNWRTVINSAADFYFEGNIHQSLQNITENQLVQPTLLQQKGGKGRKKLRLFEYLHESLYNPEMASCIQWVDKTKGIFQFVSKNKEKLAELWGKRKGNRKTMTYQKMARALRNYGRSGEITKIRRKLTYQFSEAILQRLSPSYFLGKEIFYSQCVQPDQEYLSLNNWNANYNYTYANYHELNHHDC
# How it was run: as §1
# ELF4 = ELF4 (Homo sapiens, UniProt Q99607 1-663); details: protein: recombinant; tags: N-terminal GST; dsDNA, one strand shown
# How it was run: as §1
# ELF3 = biological target: T3, ELF3 (Homo sapiens, UniProt P78545 1-371); details: protein: recombinant; tags: N-terminal GST; dsDNA, one strand shown
# T3 sequence: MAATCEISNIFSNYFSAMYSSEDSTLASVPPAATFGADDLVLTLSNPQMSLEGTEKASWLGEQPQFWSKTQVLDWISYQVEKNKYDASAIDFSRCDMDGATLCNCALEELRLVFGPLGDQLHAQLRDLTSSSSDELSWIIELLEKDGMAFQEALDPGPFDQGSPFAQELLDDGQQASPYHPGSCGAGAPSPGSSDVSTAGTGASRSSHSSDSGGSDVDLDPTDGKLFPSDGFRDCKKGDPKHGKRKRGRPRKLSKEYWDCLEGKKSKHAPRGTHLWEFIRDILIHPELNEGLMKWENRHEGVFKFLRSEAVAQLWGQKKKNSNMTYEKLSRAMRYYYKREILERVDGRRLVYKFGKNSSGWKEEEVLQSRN
# How it was run: as §1
# CRX = CRX (Homo sapiens, UniProt O43186 1-299); details: protein: recombinant; tags: N-terminal GST; dsDNA, one strand shown
# How it was run: as §1
# ETV1 = ETV1 (Homo sapiens, UniProt P50549 1-477); details: protein: recombinant; tags: N-terminal GST; dsDNA, one strand shown
# How it was run: as §1
# ERF = biological target: T4, ERF (Homo sapiens, UniProt P50548 1-548); details: protein: recombinant; tags: N-terminal GST; dsDNA, one strand shown
# T4 sequence: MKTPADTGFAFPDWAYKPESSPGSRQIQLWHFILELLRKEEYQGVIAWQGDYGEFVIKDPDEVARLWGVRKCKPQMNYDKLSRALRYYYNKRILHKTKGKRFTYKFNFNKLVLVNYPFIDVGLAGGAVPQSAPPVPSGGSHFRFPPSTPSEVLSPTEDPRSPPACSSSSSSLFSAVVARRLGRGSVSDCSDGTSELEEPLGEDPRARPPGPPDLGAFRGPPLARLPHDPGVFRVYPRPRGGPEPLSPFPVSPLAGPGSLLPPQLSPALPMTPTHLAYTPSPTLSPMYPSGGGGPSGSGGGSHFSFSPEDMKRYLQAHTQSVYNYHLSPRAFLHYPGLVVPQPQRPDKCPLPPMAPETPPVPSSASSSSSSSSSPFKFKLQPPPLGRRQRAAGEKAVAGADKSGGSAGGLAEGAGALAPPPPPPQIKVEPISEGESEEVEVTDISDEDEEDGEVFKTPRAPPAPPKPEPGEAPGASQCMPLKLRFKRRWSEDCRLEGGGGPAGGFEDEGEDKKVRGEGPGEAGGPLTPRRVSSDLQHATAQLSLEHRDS
# How it was run: as §1
# ETV3L = biological target: T5, ETV3L (Homo sapiens, UniProt Q6ZN32 1-361); details: protein: recombinant; tags: N-terminal GST; dsDNA, one strand shown
# T5 sequence: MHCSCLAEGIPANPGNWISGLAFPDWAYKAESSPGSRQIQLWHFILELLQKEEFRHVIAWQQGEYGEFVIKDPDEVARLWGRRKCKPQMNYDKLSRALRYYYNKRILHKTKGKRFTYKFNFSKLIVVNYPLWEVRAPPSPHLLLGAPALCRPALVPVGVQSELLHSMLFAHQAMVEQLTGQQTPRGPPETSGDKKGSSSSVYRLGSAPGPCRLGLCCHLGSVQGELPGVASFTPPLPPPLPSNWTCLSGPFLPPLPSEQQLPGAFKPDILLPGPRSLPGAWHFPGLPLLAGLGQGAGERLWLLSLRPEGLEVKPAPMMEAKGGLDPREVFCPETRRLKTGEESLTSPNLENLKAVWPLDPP
# How it was run: as §1
# ETS2 = biological target: T6, ETS2 (Homo sapiens, UniProt P15036 1-469); details: protein: recombinant; tags: N-terminal GST; dsDNA, one strand shown
# T6 sequence: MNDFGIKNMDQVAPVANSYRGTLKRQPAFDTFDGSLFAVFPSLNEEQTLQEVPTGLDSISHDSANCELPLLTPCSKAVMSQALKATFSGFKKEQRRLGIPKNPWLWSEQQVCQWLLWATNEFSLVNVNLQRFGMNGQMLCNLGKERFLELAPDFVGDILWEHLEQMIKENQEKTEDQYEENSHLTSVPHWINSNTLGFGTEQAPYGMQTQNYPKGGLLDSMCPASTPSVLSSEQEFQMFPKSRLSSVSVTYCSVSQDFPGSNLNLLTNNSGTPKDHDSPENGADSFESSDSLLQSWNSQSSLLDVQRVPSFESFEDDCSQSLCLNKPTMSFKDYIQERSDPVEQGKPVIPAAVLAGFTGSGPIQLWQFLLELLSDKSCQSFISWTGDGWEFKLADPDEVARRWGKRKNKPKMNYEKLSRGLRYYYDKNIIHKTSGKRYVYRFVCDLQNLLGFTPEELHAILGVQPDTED
# How it was run: as §1
# SPDEF = biological target: T7, SPDEF (Homo sapiens, UniProt O95238 1-335); details: protein: recombinant; tags: N-terminal GST; dsDNA, one strand shown
# T7 sequence: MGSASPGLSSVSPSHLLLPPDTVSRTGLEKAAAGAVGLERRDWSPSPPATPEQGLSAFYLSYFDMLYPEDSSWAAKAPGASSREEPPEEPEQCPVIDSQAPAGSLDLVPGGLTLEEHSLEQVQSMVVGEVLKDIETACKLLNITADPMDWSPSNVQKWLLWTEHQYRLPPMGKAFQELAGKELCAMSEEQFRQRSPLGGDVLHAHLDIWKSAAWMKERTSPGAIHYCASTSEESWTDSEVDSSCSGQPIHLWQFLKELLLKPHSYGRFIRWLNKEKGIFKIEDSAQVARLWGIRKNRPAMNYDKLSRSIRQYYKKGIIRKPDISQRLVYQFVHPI
# How it was run: as §1
# ETV7 = biological target: T8, ETV7 (Homo sapiens, UniProt Q9Y603 1-341); details: protein: recombinant; tags: N-terminal GST; dsDNA, one strand shown
# T8 sequence: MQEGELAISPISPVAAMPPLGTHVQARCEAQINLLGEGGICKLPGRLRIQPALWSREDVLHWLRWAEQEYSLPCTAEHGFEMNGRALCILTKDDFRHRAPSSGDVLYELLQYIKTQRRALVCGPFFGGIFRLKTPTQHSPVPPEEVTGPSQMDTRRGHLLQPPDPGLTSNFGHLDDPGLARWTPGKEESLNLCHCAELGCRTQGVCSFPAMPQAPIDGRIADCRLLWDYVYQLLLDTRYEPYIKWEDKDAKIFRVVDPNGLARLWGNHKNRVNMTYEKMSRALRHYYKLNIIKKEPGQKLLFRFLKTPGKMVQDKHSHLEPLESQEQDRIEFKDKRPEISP
# How it was run: as §1
# ELF5 = biological target: T9, ELF5 (Homo sapiens, UniProt Q9UKW6-2 1-255); details: protein: recombinant; tags: N-terminal GST; dsDNA, one strand shown
# T9 sequence: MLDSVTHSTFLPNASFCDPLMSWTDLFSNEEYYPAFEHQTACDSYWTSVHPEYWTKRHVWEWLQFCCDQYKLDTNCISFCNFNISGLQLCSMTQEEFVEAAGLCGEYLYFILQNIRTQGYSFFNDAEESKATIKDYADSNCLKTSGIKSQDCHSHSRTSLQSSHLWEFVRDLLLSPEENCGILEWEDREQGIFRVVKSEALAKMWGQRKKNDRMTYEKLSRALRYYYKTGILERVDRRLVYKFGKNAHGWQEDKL
# How it was run: as §1
# ETV3 = biological target: T10, ETV3 (Homo sapiens, UniProt P41162-2 1-143); details: protein: recombinant; tags: N-terminal GST; dsDNA, one strand shown
# T10 sequence: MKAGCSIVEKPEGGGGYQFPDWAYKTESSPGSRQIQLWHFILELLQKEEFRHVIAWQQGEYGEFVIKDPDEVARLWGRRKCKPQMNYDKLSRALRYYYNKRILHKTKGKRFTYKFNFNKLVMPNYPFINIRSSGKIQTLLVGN
# How it was run: as §1
# ETV6 = ETV6 (Homo sapiens, UniProt P41212 1-452); details: protein: recombinant; tags: N-terminal GST; dsDNA, one strand shown
# How it was run: as §1
# Chain of CRX (O43186 whole entry): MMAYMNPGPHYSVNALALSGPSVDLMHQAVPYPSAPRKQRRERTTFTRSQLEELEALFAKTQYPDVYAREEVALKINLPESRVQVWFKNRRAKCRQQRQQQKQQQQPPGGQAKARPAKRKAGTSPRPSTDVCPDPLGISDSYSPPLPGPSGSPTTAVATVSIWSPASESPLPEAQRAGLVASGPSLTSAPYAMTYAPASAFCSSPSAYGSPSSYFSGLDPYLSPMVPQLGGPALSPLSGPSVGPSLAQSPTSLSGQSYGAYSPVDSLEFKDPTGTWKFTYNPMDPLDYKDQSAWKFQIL
# Chain of ELF4 (Q99607 whole entry): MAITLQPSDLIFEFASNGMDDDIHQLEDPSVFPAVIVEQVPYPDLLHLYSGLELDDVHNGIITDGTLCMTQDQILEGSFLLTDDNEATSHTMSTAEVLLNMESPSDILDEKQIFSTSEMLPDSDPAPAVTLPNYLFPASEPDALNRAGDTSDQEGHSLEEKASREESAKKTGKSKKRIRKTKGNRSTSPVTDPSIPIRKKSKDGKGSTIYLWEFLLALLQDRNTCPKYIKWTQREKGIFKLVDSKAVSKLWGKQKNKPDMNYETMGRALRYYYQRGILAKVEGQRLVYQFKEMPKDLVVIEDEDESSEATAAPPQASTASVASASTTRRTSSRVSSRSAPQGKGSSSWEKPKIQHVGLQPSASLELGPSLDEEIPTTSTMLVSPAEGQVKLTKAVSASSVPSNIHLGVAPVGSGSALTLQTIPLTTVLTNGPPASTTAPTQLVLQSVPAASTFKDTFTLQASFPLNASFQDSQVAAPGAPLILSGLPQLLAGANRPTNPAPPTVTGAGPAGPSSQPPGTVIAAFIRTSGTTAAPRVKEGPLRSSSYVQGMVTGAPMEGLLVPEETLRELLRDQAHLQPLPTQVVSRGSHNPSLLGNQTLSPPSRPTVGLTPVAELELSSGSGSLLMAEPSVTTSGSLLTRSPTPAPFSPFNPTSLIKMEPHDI
# Chain of ETV5 (P41161 whole entry): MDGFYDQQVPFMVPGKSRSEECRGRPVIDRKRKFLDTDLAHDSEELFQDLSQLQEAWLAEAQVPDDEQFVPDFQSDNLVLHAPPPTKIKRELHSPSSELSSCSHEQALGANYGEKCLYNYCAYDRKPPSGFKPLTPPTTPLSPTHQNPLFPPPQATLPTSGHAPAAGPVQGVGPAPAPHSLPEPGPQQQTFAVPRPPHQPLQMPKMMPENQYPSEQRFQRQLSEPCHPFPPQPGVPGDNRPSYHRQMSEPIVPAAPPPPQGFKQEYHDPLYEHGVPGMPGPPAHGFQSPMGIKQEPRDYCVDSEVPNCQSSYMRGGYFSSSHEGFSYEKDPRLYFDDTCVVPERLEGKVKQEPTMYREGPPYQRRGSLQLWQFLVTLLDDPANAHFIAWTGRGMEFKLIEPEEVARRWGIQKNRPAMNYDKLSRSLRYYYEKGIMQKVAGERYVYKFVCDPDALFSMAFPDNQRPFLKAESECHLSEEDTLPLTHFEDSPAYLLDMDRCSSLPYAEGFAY
# Chain of ETV6 (P41212 whole entry): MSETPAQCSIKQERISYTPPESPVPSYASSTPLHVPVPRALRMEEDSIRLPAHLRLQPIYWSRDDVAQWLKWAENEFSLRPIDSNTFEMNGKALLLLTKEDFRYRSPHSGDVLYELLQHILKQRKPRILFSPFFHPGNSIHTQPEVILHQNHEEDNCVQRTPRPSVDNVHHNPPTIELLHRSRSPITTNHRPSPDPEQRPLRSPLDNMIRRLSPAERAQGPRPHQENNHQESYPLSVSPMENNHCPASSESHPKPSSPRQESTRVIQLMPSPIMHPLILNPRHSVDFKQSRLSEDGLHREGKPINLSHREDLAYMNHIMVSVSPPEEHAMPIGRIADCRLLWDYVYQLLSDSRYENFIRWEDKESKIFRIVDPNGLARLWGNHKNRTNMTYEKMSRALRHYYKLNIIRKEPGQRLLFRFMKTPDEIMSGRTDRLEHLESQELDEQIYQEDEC
# Chain of ETV1 (P50549 whole entry): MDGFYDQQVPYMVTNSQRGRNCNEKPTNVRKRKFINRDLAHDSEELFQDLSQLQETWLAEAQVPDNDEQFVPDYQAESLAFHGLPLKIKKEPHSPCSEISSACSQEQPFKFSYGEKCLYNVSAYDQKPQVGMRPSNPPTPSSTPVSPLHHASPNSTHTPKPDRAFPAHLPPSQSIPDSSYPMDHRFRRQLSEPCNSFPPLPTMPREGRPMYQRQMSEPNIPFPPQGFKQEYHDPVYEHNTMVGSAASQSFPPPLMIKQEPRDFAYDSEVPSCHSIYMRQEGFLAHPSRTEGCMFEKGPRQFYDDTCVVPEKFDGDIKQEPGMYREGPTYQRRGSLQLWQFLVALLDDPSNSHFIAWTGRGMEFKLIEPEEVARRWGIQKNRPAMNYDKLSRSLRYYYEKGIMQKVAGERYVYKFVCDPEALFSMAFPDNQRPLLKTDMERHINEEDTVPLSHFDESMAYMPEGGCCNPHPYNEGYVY
# Chain of HSF1 (Q00613 whole entry): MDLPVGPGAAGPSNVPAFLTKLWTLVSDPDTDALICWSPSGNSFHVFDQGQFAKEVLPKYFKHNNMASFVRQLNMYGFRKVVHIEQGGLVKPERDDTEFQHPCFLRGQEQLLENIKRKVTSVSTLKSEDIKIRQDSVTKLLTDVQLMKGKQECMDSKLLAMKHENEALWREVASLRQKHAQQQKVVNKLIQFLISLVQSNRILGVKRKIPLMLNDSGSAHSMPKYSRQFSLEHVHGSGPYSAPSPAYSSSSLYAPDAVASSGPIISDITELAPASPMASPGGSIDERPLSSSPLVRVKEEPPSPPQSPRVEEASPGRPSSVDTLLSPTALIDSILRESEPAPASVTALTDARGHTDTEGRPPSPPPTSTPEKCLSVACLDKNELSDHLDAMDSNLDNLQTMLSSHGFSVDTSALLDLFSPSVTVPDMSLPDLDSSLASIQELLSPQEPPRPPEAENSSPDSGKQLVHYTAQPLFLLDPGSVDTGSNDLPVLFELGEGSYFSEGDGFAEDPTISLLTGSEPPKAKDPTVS
sequence,measurement,setting,value
CAAGTA,binding signal,FEV,"1.04 fold enrichment (6-mer frequency, TF over GST control)"
same,binding signal,ETV5,"1.11 fold enrichment (6-mer frequency, TF over GST control)"
same,binding signal,HSF1,"1.02 fold enrichment (6-mer frequency, TF over GST control)"
same,binding signal,SPIC,"1.09 fold enrichment (6-mer frequency, TF over GST control)"
same,binding signal,ELF4,"1.16 fold enrichment (6-mer frequency, TF over GST control)"
same,binding signal,ELF3,"1.28 fold enrichment (6-mer frequency, TF over GST control)"
same,binding signal,CRX,"1.08 fold enrichment (6-mer frequency, TF over GST control)"
same,binding signal,ETV1,"1.03 fold enrichment (6-mer frequency, TF over GST control)"
same,binding signal,ERF,"1.14 fold enrichment (6-mer frequency, TF over GST control)"
same,binding signal,ETV3L,"1.09 fold enrichment (6-mer frequency, TF over GST control)"
same,binding signal,ETS2,"1.05 fold enrichment (6-mer frequency, TF over GST control)"
same,binding signal,SPDEF,"1.08 fold enrichment (6-mer frequency, TF over GST control)"
same,binding signal,ETV7,"1.11 fold enrichment (6-mer frequency, TF over GST control)"
same,binding signal,ELF5,"1.06 fold enrichment (6-mer frequency, TF over GST control)"
same,binding signal,ETV3,"1.11 fold enrichment (6-mer frequency, TF over GST control)"
same,binding signal,ETV6,"1.14 fold enrichment (6-mer frequency, TF over GST control)"
